Compounds with a hit are over-represented: about 3.3% of the library has one in this group of screens.
eIF4E-4G inh: blocks eIF4E binding to eIF4G; P63073+Q04637; TR-FRET eIF4E-eIF4GI(517-606) binding, 2 h; inhibition, % at 21.7 µM; actives 0.37% (n = 220,000); AID 782
Mcl1-Noxa inh: disrupts binding of human Mcl-1 to Noxa peptide; Q07820; TR-FRET Mcl-1/Noxa peptide binding, 2 h; inhibition, % at 21.7 µM; actives 1.5% (n = 220,000);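 active means compounds that cut the protein-peptide binding signal by more than 50% relative to plate controls in a single-dose test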;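 further: His-tagged Mcl-1 with rhodamine Noxa BH3 peptide and terbium anti-His antibody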
p47phox inh: p47phox (human) inhibition; p47phox/p22phox peptide binding, fluorescence polarization, 2 h; inhibition, % at 24.7 µM; actives 0.53% (n = 220,000); P14598; AID 1274
Target sequence (P14598 whole entry, looked up): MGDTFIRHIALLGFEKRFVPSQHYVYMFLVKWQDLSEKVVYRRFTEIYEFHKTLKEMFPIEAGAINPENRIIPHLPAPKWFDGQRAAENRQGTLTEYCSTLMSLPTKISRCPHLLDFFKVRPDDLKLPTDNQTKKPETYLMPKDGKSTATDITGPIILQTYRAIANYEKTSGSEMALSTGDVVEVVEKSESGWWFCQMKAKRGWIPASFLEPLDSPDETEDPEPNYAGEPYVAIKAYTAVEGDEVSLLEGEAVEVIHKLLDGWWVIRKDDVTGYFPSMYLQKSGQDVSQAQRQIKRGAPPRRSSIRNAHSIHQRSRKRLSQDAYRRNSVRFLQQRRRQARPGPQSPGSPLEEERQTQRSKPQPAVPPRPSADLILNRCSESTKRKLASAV
Mcl1 Bid PPI: disrupts binding of human Mcl-1 to Bid peptide. Q07820. TR-FRET Mcl-1/Bid-Dy647 peptide binding, 1536-well. inhibition, % at 21.7 µM. actives 0.97% (n = 220,000);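 active means compounds that cut the binding signal by more than half at the single screening dose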;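 further: His-tagged Mcl-1 with europium anti-His antibody binding Bid BH3 peptide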
14-3-3 Bad inh: disrupts binding of bovine 14-3-3 zeta to phospho-Bad peptide. actives 0.71% (n = 220,000). inhibition, % at 21.7 µM. TR-FRET 14-3-3zeta/Dy647-pBad peptide displacement, 1 h;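 active means inhibition above about 70%, limit read from the data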
Target sequence (P63103 whole entry, looked up): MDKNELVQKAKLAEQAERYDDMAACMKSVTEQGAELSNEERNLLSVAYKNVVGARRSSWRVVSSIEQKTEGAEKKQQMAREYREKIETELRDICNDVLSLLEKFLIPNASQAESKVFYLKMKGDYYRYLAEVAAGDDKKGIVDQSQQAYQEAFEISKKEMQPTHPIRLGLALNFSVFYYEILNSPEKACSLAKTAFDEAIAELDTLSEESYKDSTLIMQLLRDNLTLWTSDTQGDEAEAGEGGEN
Bim-Mcl-1: human Bim-Mcl-1 interaction inhibition | Bead-based flow cytometry, Bim peptide-Mcl-1 binding | inhibition, % at 10 µM | actives 0.1% (n = 190,000) | AID 1009; in the data active means inhibition above about 40%
A number is an active result.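 How the source made its calls, unless noted: active means inhibition above about 30% (limit read from the data); inactive means the rest.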

What do the screens show for `COC(=O)CSc1ncnc2c1sc1nc(-c3ccco3)c3c(c12)CC(C)(C)OC3`?
Mcl1-Noxa inh: 76; p47phox inh: inactive; Mcl1 Bid PPI: inactive; Bim-Mcl-1: inactive

What do the screens show for `COc1cccc(-c2nc(Oc3cccc(C)c3C)c3ccccc3n2)c1O`?
eIF4E-4G inh: inactive; Mcl1-Noxa inh: inactive; p47phox inh: inactive; Mcl1 Bid PPI: 51.8; 14-3-3 Bad inh: inactive; Bim-Mcl-1: inactive

How did COc1ccc(/C=N/Nc2nc(-c3cccnc3)nc3ccccc23)cc1OC do in these assays?
eIF4E-4G inh: inactive; Mcl1-Noxa inh: inactive; p47phox inh: inactive; Mcl1 Bid PPI: inactive; 14-3-3 Bad inh: inactive

How did Nc1[nH]n(-c2ccccc2)c(=O)c1N=Nc1ccccc1[N+](=O)[O-] do in these assays?
eIF4E-4G inh: inactive; Mcl1-Noxa inh: 60; p47phox inh: inactive; Mcl1 Bid PPI: inactive; 14-3-3 Bad inh: inactive; Bim-Mcl-1: inactive

Results for CCOc1ccccc1NC(=O)CN(c1ccc(OC)cc1OC)S(=O)(=O)c1ccccc1[N+](=O)[O-] ?
eIF4E-4G inh: inactive; Mcl1-Noxa inh: inactive; p47phox inh: inactive; Mcl1 Bid PPI: inactive; 14-3-3 Bad inh: inactive; Bim-Mcl-1: inactive

Results for Clc1ccc(/C=N/Nc2nc(Cl)nc3ccccc23)cc1 ?
eIF4E-4G inh: inactive; Mcl1-Noxa inh: inactive; p47phox inh: 70; Mcl1 Bid PPI: inactive; 14-3-3 Bad inh: inactive; Bim-Mcl-1: inactive

Results for CCOC(=O)c1csc(-c2snnc2C)n1 ?
eIF4E-4G inh: inactive; Mcl1-Noxa inh: inactive; p47phox inh: inactive; Mcl1 Bid PPI: inactive; 14-3-3 Bad inh: inactive

Results for COc1ccc(C(=O)Nc2cc(C)on2)cc1S(=O)(=O)N1CC(c2ccccc2)CC1=O (centres undefined) ?
eIF4E-4G inh: inactive; Mcl1-Noxa inh: inactive; p47phox inh: inactive; Mcl1 Bid PPI: inactive; 14-3-3 Bad inh: 90.1; Bim-Mcl-1: inactive

Results for N=C1CCC(=N)c2c1c(O)c1ccccc1c2O ?
eIF4E-4G inh: inactive; Mcl1-Noxa inh: 76.3; p47phox inh: 125.0; Mcl1 Bid PPI: inactive; 14-3-3 Bad inh: inactive

How did O=C1COc2ccc(C(=O)/C=C/c3ccccc3)cc2N1 do in these assays?
eIF4E-4G inh: inactive; Mcl1-Noxa inh: inactive; p47phox inh: inactive; Mcl1 Bid PPI: inactive; 14-3-3 Bad inh: inactive; Bim-Mcl-1: inactive

Results for COC(=O)CC1C(=O)NCCN1C(=O)CSc1nc2ccccc2s1 (centres undefined) ?
eIF4E-4G inh: inactive; Mcl1-Noxa inh: inactive; p47phox inh: inactive; Mcl1 Bid PPI: inactive; 14-3-3 Bad inh: inactive; Bim-Mcl-1: inactive

Results for CCc1cccc2c(/C=N/NC(=O)c3cccc(S(=O)(=O)Nc4ccccc4Cl)c3)c[nH]c12 ?
eIF4E-4G inh: inactive; Mcl1-Noxa inh: inactive; p47phox inh: inactive; Mcl1 Bid PPI: inactive; 14-3-3 Bad inh: inactive; Bim-Mcl-1: inactive

Results for CN1CCN(C(=S)c2cn(Cc3ccccc3F)c3ccccc23)CC1 ?
eIF4E-4G inh: inactive; Mcl1-Noxa inh: inactive; p47phox inh: inactive; Mcl1 Bid PPI: 85.5; 14-3-3 Bad inh: inactive; Bim-Mcl-1: inactive

What do the screens show for `CC1CCN(C(=S)c2cn(Cc3ccccc3F)c3ccccc23)CC1`?
eIF4E-4G inh: inactive; Mcl1-Noxa inh: inactive; p47phox inh: inactive; Mcl1 Bid PPI: inactive; 14-3-3 Bad inh: inactive; Bim-Mcl-1: inactive

How did Cc1ccc(Cl)cc1NC(=S)NN do in these assays?
eIF4E-4G inh: inactive; Mcl1-Noxa inh: inactive; p47phox inh: inactive; Mcl1 Bid PPI: inactive; 14-3-3 Bad inh: inactive

How did Cc1cc(C(=O)COC(=O)c2n[nH]c3ccccc23)c(C)n1CC1CCCO1 (centres undefined) do in these assays?
eIF4E-4G inh: inactive; Mcl1-Noxa inh: inactive; p47phox inh: inactive; Mcl1 Bid PPI: inactive; 14-3-3 Bad inh: inactive; Bim-Mcl-1: inactive

How did COc1ccc(/C=N/Nc2snc(SC)c2C#N)cc1OC do in these assays?
eIF4E-4G inh: inactive; Mcl1-Noxa inh: 66.8; p47phox inh: inactive; Mcl1 Bid PPI: inactive; 14-3-3 Bad inh: inactive; Bim-Mcl-1: inactive

What do the screens show for `Cc1nnc(Sc2c(N)n(C)c(=O)[nH]c2=O)s1`?
eIF4E-4G inh: inactive; Mcl1-Noxa inh: inactive; p47phox inh: inactive; Mcl1 Bid PPI: 100.0; 14-3-3 Bad inh: inactive; Bim-Mcl-1: inactive

Results for Cc1cccc(-c2nc3ccccc3c3nncn23)c1 ?
eIF4E-4G inh: inactive; Mcl1-Noxa inh: inactive; p47phox inh: inactive; Mcl1 Bid PPI: inactive; 14-3-3 Bad inh: inactive; Bim-Mcl-1: inactive

Results for Cc1cc(C)n(CCCNCC(O)c2ccccc2)n1 (centres undefined) ?
eIF4E-4G inh: inactive; Mcl1-Noxa inh: inactive; p47phox inh: inactive; Mcl1 Bid PPI: inactive; 14-3-3 Bad inh: 85; Bim-Mcl-1: inactive

Results for CN(C)/C=C/C(=O)c1ncc(C(F)(F)F)cc1Cl ?
eIF4E-4G inh: inactive; Mcl1-Noxa inh: inactive; p47phox inh: inactive; Mcl1 Bid PPI: inactive; 14-3-3 Bad inh: inactive; Bim-Mcl-1: inactive

What do the screens show for `Cc1cc(NC(=O)c2ccc(Cl)c(S(=O)(=O)N3CCOCC3)c2)no1`?
eIF4E-4G inh: inactive; Mcl1-Noxa inh: inactive; p47phox inh: inactive; Mcl1 Bid PPI: inactive; 14-3-3 Bad inh: inactive; Bim-Mcl-1: inactive

How did Cc1ccccc1NC(=O)C(C)c1cccc(C(=O)c2ccccc2)c1 (centres undefined) do in these assays?
eIF4E-4G inh: inactive; Mcl1-Noxa inh: inactive; p47phox inh: inactive; Mcl1 Bid PPI: inactive; 14-3-3 Bad inh: inactive; Bim-Mcl-1: inactive

What do the screens show for `O=C(N/N=C/c1ccc2c(c1)OCO2)c1sc2cccc(Cl)c2c1Cl`?
eIF4E-4G inh: inactive; Mcl1-Noxa inh: inactive; p47phox inh: inactive; Mcl1 Bid PPI: inactive; 14-3-3 Bad inh: inactive; Bim-Mcl-1: inactive

What do the screens show for `Cc1ccc(C(=O)NCCCn2ccnc2)o1`?
eIF4E-4G inh: inactive; Mcl1-Noxa inh: inactive; p47phox inh: inactive; Mcl1 Bid PPI: 62; 14-3-3 Bad inh: inactive; Bim-Mcl-1: inactive

Results for COc1cccc(/C=C/C(=O)OCC(=O)Nc2cccc(S(=O)(=O)N(C)C)c2)c1 ?
eIF4E-4G inh: inactive; Mcl1-Noxa inh: inactive; p47phox inh: inactive; Mcl1 Bid PPI: inactive; 14-3-3 Bad inh: 94.6; Bim-Mcl-1: inactive

How did COc1ccc(OC)c(N2C(=O)[C@@H]3C(c4ccccc4Cl)=NO[C@@H]3C2=O)c1 do in these assays?
eIF4E-4G inh: inactive; Mcl1-Noxa inh: 59.3; p47phox inh: inactive; Mcl1 Bid PPI: inactive; 14-3-3 Bad inh: inactive; Bim-Mcl-1: inactive

How did CCC(C)NCCCOc1c(C)cc(C)cc1Br (centres undefined) do in these assays?
eIF4E-4G inh: inactive; Mcl1-Noxa inh: 118.9; p47phox inh: inactive; Mcl1 Bid PPI: inactive; 14-3-3 Bad inh: inactive; Bim-Mcl-1: inactive

What do the screens show for `CC(NC(=O)c1c(Cl)cnn1C)C1CCCO1` (centres undefined)?
eIF4E-4G inh: inactive; Mcl1-Noxa inh: inactive; p47phox inh: inactive; Mcl1 Bid PPI: inactive; 14-3-3 Bad inh: inactive

What do the screens show for `CCOC(=O)/C(C#N)=C/C=C1\C=Cc2ccccc2N1CC`?
eIF4E-4G inh: inactive; Mcl1-Noxa inh: inactive; p47phox inh: 124.5; Mcl1 Bid PPI: inactive; 14-3-3 Bad inh: inactive; Bim-Mcl-1: inactive
